The results in this text go back to PubChem BioAssay AID493192 (National Center for Advancing Translational Sciences (NCATS), 2011).

Structures are written as SMILES. Inconclusive results are not listed. Entries that show only a call come without a potency. The source made the active and inactive calls. Calls follow the shape of the dose curve; as a rule, active = well fitted activation curve with a large enough effect; inconclusive = small, poorly fitted or top-dose-only effect; inactive = no such curve, though single readings can be large or run the other way.

The nature of the assay: qHTS Assay for Identifying a Potential Treatment of Ataxia-Telangiectasia: Hit Validation.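 Also: phospho-KAP1 level by AlphaLISA as a proxy for ATM-like kinase activity.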 Particulars: Ataxia-telangiectasia cell-based hit validation qHTS, in ATM-null A-T patient fibroblasts; series mostly up to 76.9 µM. In short, it runs like this: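 hTERT-immortalized A-T patient fibroblasts (F2112) were dosed at up to 76.7 uM final for 60 min at 37C. After a further 30 min incubation, cells were lysed, and phospho-KAP1 was detected by AlphaLISA after 6 hr at 25C.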
Potency is read from the fitted curve at half-maximal effect.

Take `CN(C)S(=O)(=O)c1ccc(NC(=O)c2ccc([N+](=O)[O-])cc2)cc1`: the Potency entry is “inactive”. With `N#CCN1C(=O)C(=O)N(Cc2cccc(Cl)c2)C1=O` the entry was “inactive”; with `O=c1c(-c2ccc(Cl)cc2)c[nH]n1-c1ccccc1`, “inactive”; with `COC(=O)c1ccc2[nH]c3cccc(/C(=C/c4ccccc4)c4ccccc4)c3c2c1`, “inactive”.

For `CCN(CC)c1ccc2cc(-c3nc4ccccc4[nH]3)c(=O)oc2c1`, the Potency entry is “inactive”. For `CC(C)Nc1nc(Oc2ccc(=O)n(-c3ccccc3)n2)nc(N(C)C)n1`, the Potency entry is “inactive”. The result for `Cc1ccc(C)c(-c2csc(Nc3ncccn3)n2)c1` reads “inactive”; that for `CC(=O)NNC(=O)CN1C(=O)/C(=C/c2ccccc2)SC1=S`, “inactive”. With `Cc1ccc(C)c(-n2c(SCC(=O)NC(C(=O)O)C(C)C)nnc2-c2cccc(Cl)c2)c1` (configuration not stated) the figure was 36.8 µM (active). On to `CCOC(=O)c1[nH]c(COC(=O)c2ccccc2NC(=O)c2ccco2)c(C(=O)OCC)c1C`, for which the Potency entry was “inactive”. Take `CCOC(=O)CN(C(=O)CSc1nnc(COc2ccc(OC)cc2)n1CC)c1ccccc1`: the Potency result is “inactive”. `CCOC(=O)N1CCC(NC(=O)C2CCN(S(=O)(=O)c3cccc4cccnc34)CC2)CC1`: the Potency entry was “inactive”. The result for `FC(F)(F)c1cccc(OCC2CNC(=S)O2)c1` (configuration not stated) reads “inactive”; that for `COc1cccc(CNC(=O)C(CC(C)C)NC(=O)c2ccccc2C)c1` (configuration not stated), “inactive”. With `CC(=O)/C(N=Nc1nc2c([nH]1)c(=O)n(C)c(=O)n2C)=C(\C)O` the entry was “inactive”. The result for `CCOC(=O)c1ccccc1NC(=O)c1ccc2nc[nH]c2c1` reads “inactive”. `CC(NC(=O)COC(=O)/C=C/c1ccc(Cl)cc1)c1ccccc1` (configuration not stated): the Potency entry was “inactive”.
